Only some compounds are listed: those with a hit (about 12% of all), similar ones and a draw of the others.
AMA1 RON2 block: AMA1-RON2 (P. falciparum) interaction inhibition; AlphaScreen AMA1-biotinylated RON2 peptide binding; Potency, µM (titrated, usually from 58.2 µM), hits mostly inhibitors; actives 0.2% (n = 360,000); AID 720542; also: nearly all actives have a fitted effect of over 45% in size
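AMA1 (3D7) with his tag at 25 nM final met compounds first, then biotinylated RON2 peptide at 25 nM; detection used donor plus acceptor beads, 10 µg/mL apiece, read by AlphaScreen after 30 min at room temperature.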
HCV inh: blocks hepatitis C virus | AID 651820 | Potency, µM (doses to about 41.8 µM), most hits filed as inhibitors | actives 3.4% (n = 340,000) | Huh7.5.1 HCVcc-Cre infection, luciferase reporter, 44 h
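1,000 cells/well; 4 h culture; + compound; + HCVcc-Cre (~0.5 moi); 44 h; luciferase substrate, RT 15 min; read 15 sec.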
SARS PLP yeast: blocks SARS-CoV papain-like protease in a yeast assay | S. cerevisiae expressing SARS-CoV PLpro, growth rescue | Potency, µM (doses to about 32.9 µM), hits mostly activators | actives 0.19% (n = 330,000) | AID 485353; calls by dose curve; also: nearly all actives have a fitted effect of over 55% in size
NS1 function inh: inhibitors of influenza NS1 protein function. actives 0.4% (n = 270,000). Potency, µM (doses to about 46.1 µM); calls by dose curve; also: actives are rising curves; nearly all actives have a fitted effect of over 50% in size
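Compounds were scored for reversing the slow growth caused by influenza A NS1 in S. cerevisiae, measured by optical density at 600 nm. Assay medium contained 2% galactose at pH 6.0; NS1-free yeast of the same strain were the positive control.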
Pf growth 48h: P. falciparum growth inhibition at 48 hours (one generation); P. falciparum luciferase growth in erythrocytes, 48 h; Potency, µM (doses to about 28.7 µM), actives largely listed as inhibitors; actives 5.9% (n = 310,000); AID 504832
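Growth was read as firefly luciferase luminescence after a 48 h, 37 C, 5% CO2 exposure of compounds to reporter-bearing P. falciparum cultures (0.1% parasitemia, 2% hematocrit final) in Albumax-supplemented RPMI 1640.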
Pf growth 96h: P. falciparum growth inhibition at 96 hour, primary screen for plastid delayed-death inhibitors. P. falciparum luciferase reporter growth, 96 h. AID 504834. actives 6.9% (n = 320,000). Potency, µM (doses to about 28.7 µM), actives largely listed as inhibitors
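Plates of compound plus infected erythrocytes (2% hematocrit, 0.05% parasitemia final) incubate 96 hours, 37 C, 5% CO2. Detection reagent added; reduced luminescence from the parasites' luciferase reporter flags inhibition.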
Large screens that a line does not name were inactive. Unless noted, calls follow the shape of the dose curve; as a rule, active = well fitted curve in the direction sought with a large enough effect; inconclusive = small, poorly fitted or top-dose-only effect, or another doubt; inactive = no such curve, though single readings can be large; an effect the other way counts as inactive or inconclusive.

O=C(NN=Cc1ccccc1O)c1cccc([N+](=O)[O-])c1	HCV inh 7.94µM (no result: SARS PLP yeast, NS1 function inh, Pf growth 48h, Pf growth 96h)
COc1cc([N+](=O)[O-])cc(/C=N/NC(=O)Cn2cncn2)c1O	none
CCN1C(=O)[C@H]2[C@H]3CN=C(SCc4ccc(C)cc4)N3[C@@](Cc3ccccc3)(C(=O)OC)[C@H]2C1=O	HCV inh 0.32µM (no result: NS1 function inh, Pf growth 48h, Pf growth 96h)
CCOC(=O)C1CCCN(C(=O)c2ccccc2)CC1 (stereo not given)	none (no result: HCV inh, SARS PLP yeast, NS1 function inh, Pf growth 48h, Pf growth 96h)
O=C(NC(=S)Nc1ccc(NC(=O)c2ccccc2)cc1)c1ccc(F)cc1	HCV inh inconclusive, Pf growth 48h 6.6µM, Pf growth 96h 6.6µM
Nc1ccc(S(=O)(=O)NCc2nccs2)cc1	none (no result: AMA1 RON2 block, HCV inh, SARS PLP yeast, Pf growth 48h, Pf growth 96h)
CC(C)CN1CCCC(N2CCN(c3cccc(Cl)c3)CC2)C1 (stereo not given)	Pf growth 96h inconclusive (no result: SARS PLP yeast)
COc1ccc(C2(CNC(=O)c3cccc([N+](=O)[O-])c3)CCOCC2)cc1OC	none
COc1ccc(-c2cc(-c3cccs3)c(C#N)c(SCC(=O)NCc3ccco3)n2)cc1	HCV inh inconclusive
Cc1ccc(-n2sc3ccccc3c2=O)cc1	HCV inh inconclusive, Pf growth 48h 4.1µM
Cc1cc(C)c2[nH]c(=O)c(C(c3nnnn3CC3CCCO3)N3CCCC(C)C3)cc2c1 (stereo not given)	Pf growth 48h 15µM (no result: Pf growth 96h)
O=C(NCCc1ccc(F)cc1)C(=O)NCC1CCCN1S(=O)(=O)c1cccs1 (stereo not given)	HCV inh inconclusive, Pf growth 48h 13.1µM, Pf growth 96h inconclusive (no result: NS1 function inh)
CC(C)(C)c1ccc(-c2nc(C=O)c3ccccn23)cc1	none
O=C(CCl)NCc1cc(-c2ccc(Cl)cc2)no1	HCV inh 11µM, Pf growth 48h 2.1µM, Pf growth 96h 2.9µM (no result: NS1 function inh)
OCCNCC12CC3CC(CC(C3)C1)C2	Pf growth 96h inconclusive
CCC(C)Sc1cc(C)c(C#N)c2nc3ccccc3n12 (stereo not given)	HCV inh inconclusive, Pf growth 48h 8.3µM, Pf growth 96h 2.9µM
OC(CNCCc1ccc(C(F)(F)F)cc1)COC(c1ccccc1)c1ccccc1 (stereo not given)	HCV inh inconclusive, Pf growth 96h 3.7µM (no result: Pf growth 48h)
Cc1c(NC(=O)Nc2ccc3c(c2)OCO3)cccc1[N+](=O)[O-]	none
Cc1cc(N/N=C/c2cccc(F)c2)nc(NCc2ccccc2)n1	Pf growth 48h inconclusive, Pf growth 96h inconclusive
Cc1nc(SCc2cccc(F)c2)c2oc3ccccc3c2n1	Pf growth 48h 10.4µM, Pf growth 96h inconclusive
CCN1Cc2c(/C=C/c3ccccc3)nc3ccc(OC)cc3c2N(c2cccc(Cl)c2)C1	HCV inh 17.8µM, Pf growth 48h 2.08µM, Pf growth 96h 3.29µM
COc1ccc2[nH]c3c(c2c1)CCNC3(C)CCc1ccc(Cl)nc1 (stereo not given)	Pf growth 96h inconclusive (no result: Pf growth 48h)
CCC(C)(C)C1CCC(=NNC(=S)Nc2ccccc2)CC1 (stereo not given)	Pf growth 48h inconclusive (no result: NS1 function inh)
COc1cc2cc(C(c3nnnn3C3CCCCC3)N(C)C3CCCCC3)c(=O)[nH]c2cc1OC (stereo not given)	HCV inh inconclusive, Pf growth 48h 5.9µM
COCC(=O)N(Cc1cc2ccc(C)c(C)c2n2nnnc12)C1CCCC1	HCV inh inconclusive, Pf growth 96h inconclusive (no result: NS1 function inh)
Cc1ccc(CSCCNC(=O)c2ccc(Cl)c(S(=O)(=O)N3CCOCC3)c2)cc1	HCV inh 22µM, Pf growth 96h 5.2µM (no result: Pf growth 48h)
CCCCNc1c(-c2ccc(Sc3ccc(OC)cc3)cc2)nc2cc(C)ccn12	HCV inh 10µM (no result: NS1 function inh, Pf growth 48h, Pf growth 96h)
CC(C)OC(=O)CSc1nc(Cc2cccs2)nc2ccccc12	Pf growth 48h inconclusive
COC(=O)[C@]1(Cc2ccccc2)N[C@H](c2ccc(-c3ccccc3)cc2)[C@@H]2C(=O)N(C)C(=O)[C@@H]21	HCV inh inconclusive, Pf growth 48h inconclusive, Pf growth 96h inconclusive (no result: NS1 function inh)
Cc1cc(NCCCN(C)C)n2c(nc3ccccc32)c1C#N	HCV inh inconclusive
COc1ccc(C(c2nnnn2Cc2ccccc2)N2CCN(C(=O)c3ccco3)CC2)cc1OC (stereo not given)	Pf growth 48h inconclusive, Pf growth 96h 3.7µM
O=C(c1ncn[nH]1)N1CCN(c2nc(-c3ccccc3)cs2)CC1	none (no result: Pf growth 96h)
CCOC(=O)c1c(C)nc2sc3c(=O)n(-c4ccc(C(C)=O)cc4)nnc3c2c1-c1ccc(OC)cc1	HCV inh 8.9µM, Pf growth 48h inconclusive
CN(C)C(CNC(=S)Nc1ccc(F)cc1)c1cccnc1 (stereo not given)	none (no result: NS1 function inh)
CC1CCCC(NC(=O)CSc2nnc(C(F)(F)F)n2C)C1C (stereo not given)	none (no result: NS1 function inh)
